IP6K1 inh – Primary qHTS assay for small molecule inhibitors of Inositol hexaphosphate kinase 1 (IP6K1); activity change, % (series mostly up to about 58 µM); 0.81% of 140,000 active; IP6K1 kinase, ADP-Glo luminescence, 2 h; stronger effect = lower value; Inositol hexakisphosphate kinase 1 (Homo sapiens), Q92551; in the data active = activity change below about -25%
Target sequence (Q92551 whole entry, looked up): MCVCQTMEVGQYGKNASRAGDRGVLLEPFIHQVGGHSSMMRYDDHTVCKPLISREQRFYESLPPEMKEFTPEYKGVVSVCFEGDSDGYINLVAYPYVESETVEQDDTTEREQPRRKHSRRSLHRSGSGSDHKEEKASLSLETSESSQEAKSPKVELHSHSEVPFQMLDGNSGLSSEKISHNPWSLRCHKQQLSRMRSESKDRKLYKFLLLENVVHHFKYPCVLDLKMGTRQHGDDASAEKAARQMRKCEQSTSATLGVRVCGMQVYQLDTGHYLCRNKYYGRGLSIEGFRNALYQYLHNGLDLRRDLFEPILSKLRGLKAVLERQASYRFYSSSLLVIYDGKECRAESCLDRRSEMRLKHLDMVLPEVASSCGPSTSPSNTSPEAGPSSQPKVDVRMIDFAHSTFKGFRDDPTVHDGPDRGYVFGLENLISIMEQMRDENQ
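ADP-Glo luminescence measures ADP made by human IP6K1 during a 2 h RT reaction with ATP/IP6 (mix at 1.3 mM/130 uM); top library doses 57.5 and 19.1 uM final.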
SNCA viab count – GF-AFC viability counterscreen for inhibitors of alpha-synuclein gene (SNCA) expression. HEK-293-SNCA-luc viability, GF-AFC fluorescence, 24 h. AID 1671193, 2021. Potency, µM (top dose mostly 57.1 µM), most hits filed as cytotoxic. 0.12% of 150,000 active; also: nearly all actives have a fitted effect of over 30% in size
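Cytotoxicity counterscreen: after 24 h compound treatment of genome-edited SNCA-luciferase HEK-293 cells, live-cell protease substrate GF-AFC read by fluorescence after 30 min; activity scaled between DMSO (0%) and medium-only (-100%), curves Hill-fitted.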
SNCA expr inh – Primary qHTS assay for inhibitors of alpha-synuclein gene (SNCA) expression. AID 1671194, 2021. Potency, µM (doses to about 57.2 µM), actives largely listed as inhibitors. HEK-293 SNCA-luciferase knock-in, luminescence, 24 h. 0.17% of 140,000 active; also: nearly all actives have a fitted effect of over 45% in size
KDM5B inh – Primary screen for KDM5B Histone Demethylases FDH-coupled qHTS | Lysine-specific demethylase 5B (Homo sapiens), Q9UGL1 | KDM5B demethylase, FDH-coupled NADH fluorescence (FDH is formaldehyde dehydrogenase) | Potency, µM (highest dose often 57.7 µM), actives largely listed as inhibitors | 2.6% of 220,000 active; also: nearly all actives have a fitted effect of over 70% in size
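Compound dilutions met 200 nM (final) KDM5BΔAP for 10 min at room temperature before substrate addition. The substrate mix held 12.5 µM H3K4me3 with cofactors 25 µM α-ketoglutarate and 50 µM Fe²⁺. NADH signal gain over 30 min defined activity.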
Hits are given with their value; 0 = inactive; ? = inconclusive; - = not tested or not shown; [ ] = another dose, or the depositor's remark. Sampled rows, rich in hits. Any-hit rate of the full collection: about 3%. Unless noted, calls follow the shape of the dose curve; as a rule, active = well fitted curve in the direction sought with a large enough effect; inconclusive = small, poorly fitted or top-dose-only effect, or another doubt; inactive = no such curve, though single readings can be large; an effect the other way counts as inactive or inconclusive.

SMILES	IP6K1 inh	SNCA viab count	SNCA expr inh	KDM5B inh
CCc1nc2ccc(C(=O)NCc3cccc(Br)c3)cc2nc1CC	0	?	0	?
CC(=O)c1cccc(NC(=O)Cc2c(C)[nH]n(-c3nc(-c4ccc(Cl)cc4)cs3)c2=O)c1	-	-	-	0
CC(C)NC(=O)N1CCCCCC1CN1CCCC1 (stereo not drawn)	0	0	0	?
CSc1ccc(C(C)NC(=O)c2ccc(F)cc2)cc1 (stereo not drawn)	-	-	-	0
O=C1COc2ccc(-c3cn[nH]c3)nc2CN1Cc1ccc(C(F)(F)F)cc1	0	0	0	0
COc1ccc(-c2noc([C@@H](C)NC(=O)c3nc4ccccc4[nH]3)c2C(=O)O)cc1	0	0	0	28µM
Cn1c(SCC(=O)c2cc3cc(Cl)ccc3o2)nnc1-c1cccnc1	-	-	-	0
c1ccc(-c2noc(-c3ccn4c(CN5CCc6ccccc6C5)nnc4c3)n2)cc1	0	0	0	31.6µM
COc1cc(-c2noc(-c3ccc(S(=O)(=O)NC4CC4)o3)n2)ccc1OC(C)C	-	-	-	0
CC(=O)C(C)=O	-	0	0	-
O=C(CCC1CCN(c2cc(NC3CC3)ncn2)CC1)NCc1ccc(F)cc1F	0	0	3.5µM	0
CCCNC(=O)NC[C@@H]1C=C(C)[C@H](Cc2nc3ccc(OC)cc3[nH]2)C[C@H]1C(C)C	0	28µM	?	?
O[C@H]1[C@H](NCc2ccncc2)[C@H]2CO[C@H](O2)[C@@H]1N1CCN(c2ccccc2)CC1	0	0	0	22µM
Cc1ccccc1-c1ccc2c(n1)CN(Cc1ccccc1)C(=O)CO2	0	0	0	0
C#CCNC(=O)c1nc(-c2cccnc2)c2ccccn12	0	0	0	0
CC(Cc1cnccn1)NC(=O)c1ccc2nc(-c3ccc(F)cc3)cn2c1 (stereo not drawn)	0	0	0	?
COc1cccc([S+](=O)([O-])N2CCC3(C2)N=C(c2cccnc2)C(=O)N3)c1 (stereo not drawn)	0	0	0	28µM
COc1ccc(S(=O)(=O)N(CC(=O)N2CCN(C)CC2)c2ccccc2OC)cc1	-	-	-	0
O=C1Nc2ccc(-c3ccc4c(c3)OCO4)cc2C(=O)N2CCN(C(=O)c3cccs3)C[C@@H]12	0	0	0	28.2µM
O=C(c1ccccc1F)N1CCC2(CC1)CC(=O)N(c1ccccc1)c1ccccc1O2	0	0	0	0
Cc1ccccc1-c1nnn(CCC(=O)Nc2sc3c(c2C#N)CCCC3)n1	-	-	-	0
COCCNc1ncnc2c1CN(C1CCNCC1)C(=O)CN2C	0	0	0	50µM
COc1ccc(NC(=O)c2cc3c(N(C)Cc4ccccc4)nc(C)cn3n2)cc1	0	0	0	31.6µM
Cc1ccccc1CN1CC[C@H](c2nnc(-c3ccc(N(C)C)cc3)o2)C1	0	0	0	31.6µM
C=C1CC[C@H]2[C@@](C)(CCC[C@@]2(C)C(=O)O)[C@@H]1CCC(C)CCO (stereo partly drawn)	0	0	-	-
SMILES	IP6K1 inh	SNCA viab count	SNCA expr inh	KDM5B inh
CCCNc1c(NC(=O)Nc2ccc(OC)cc2OC)c(=O)oc2ccccc12	-	-	-	0
Cc1noc(-c2ccn3c(CNC(=O)C(C)c4ccccc4)nnc3c2)n1 (stereo not drawn)	0	0	0	28.2µM
Cc1cc(C[C@@H]2COC[C@@H]2NC(=O)c2cc(-c3ccccc3O)n[nH]2)on1	0	0	0	0
CN(C)C[C@@H]1CN(C)C[C@H]1NC(=O)c1nn(C)c2ccccc12	0	0	0	31.6µM
O=C(Nc1ncn[nH]1)c1cccc(S(=O)(=O)N2CCCCC2)c1	-	-	-	0
COCCn1c(C)nnc1-c1cc(-c2cccc(OC)c2)ccn1	0	0	0	35.5µM
CN1CCC2(C1)CN(Cc1ccccc1)c1ccc(C(=O)NCC[S+](C)(=O)[O-])cc12 (stereo not drawn)	0	0	0	35.5µM
O=C(c1cc(-c2ccc(Cl)cc2Cl)c2nncn2n1)N1CCOCC1	0	0[12.5 µM]	0	79.4µM
CN1CCC2(C1)CN(CC1CCOCC1)c1ccc(C(=O)Nc3ccn(C)n3)cc12 (stereo not drawn)	0	0	0	?
O=C1Cc2cc(-c3csc(NC4CCCCC4)n3)cc3c2N1CCC3	-	-	-	0
CCC1(C(=O)N2CCc3ccccc3C2)CCCCC(=O)N1 (stereo not drawn)	0	0	0	?
Cc1noc2c(Nc3ccc(C(N)=O)cc3)cc(-c3ccc(F)cc3)nc12	0	0	0	16µM
Cc1ccc(NC(=O)N2CCc3c(c4cc(F)ccc4n3C)C2)cc1	0	?	0	14µM
CC(Oc1ccccc1)C(=O)N1CC(Oc2ccccc2-c2nc(-c3ccccc3)no2)C1 (stereo not drawn)	0	0	0	-
O=C1CC2(CCN(C(=O)c3ccccc3)CC2)Oc2ccccc21	0	0	0	32µM
O=C(CN1Cc2nc(-c3cc4ccccc4o3)ccc2OCC1=O)N1CCCC1	0	0	0	28µM
Cc1ccccc1-c1nc(N2CCOCC2)cc2c1CN(Cc1ccccc1)C2=O	0	0	?	32µM
COC(=O)C1=C(N)Oc2cc(C)n(Cc3ccccc3)c(=O)c2C1c1ccccc1OC (stereo not drawn)	-	-	-	0
O=C(NCc1ccc(F)cc1)c1ccc2nccn2c1	0	0	0	28.2µM
CN(C)CC(=O)N1CCC2(C1)CN(C)c1ccc(C(=O)NCc3cccs3)cc12 (stereo not drawn)	0	0	0	39.8µM
COC[C@@H]1CN(c2cnccn2)C[C@H]1C(=O)Nc1cccnc1	0	0	0	28µM
COc1cc([C@H]2Oc3cc([C@H]4Oc5cc(O)cc(O)c5C(=O)[C@H]4O)ccc3O[C@H]2CO)ccc1O	-	0	?	-
O=C(CCn1nc(-c2ccccc2)c2ccccc2c1=O)Nc1cccc2ccccc12	-	-	-	0
Cc1cc2cc(-c3c(C)noc3C)nc(Nc3cccc(F)c3)c2o1	0	0	?	?
COCCN(CC1CC1)C(=O)c1ccc2nc(-c3ccc(F)cc3)cn2c1	0	0	0	25.1µM
SMILES	IP6K1 inh	SNCA viab count	SNCA expr inh	KDM5B inh
C[C@@H]1CCN(C(=O)CC#N)C[C@H]1N(C)c1ncnc2[nH]ccc12	-	0	?	-
Cc1cc(C)n2nc(C(=O)NCC3COc4ccccc4C3)cc2n1 (stereo not drawn)	0	0	0	22µM
O=C(C1CC1)N1CCCC(c2nn(-c3ccccn3)c(=O)[nH]2)C1 (stereo not drawn)	0	0	0	-
CN(Cc1cccc2[nH]ccc12)C1CCc2nn(CC3CC3)c(=O)n2CC1 (stereo not drawn)	0	0	0	25µM
N#Cc1cccc(CN2Cc3[nH]cnc3C[C@H]2C(=O)NCc2ccco2)c1	0	0	0	31.6µM
O=C(Nc1cccc(F)c1)Nc1ccc2n(c1=O)C[C@H]1C[C@@H]2CN(C(=O)c2ccc(F)cc2)C1	0	0	0	28.2µM
CCCn1cc(-c2ccnc(NCc3c(F)ccc(C)c3F)n2)c(C)n1	0	0	0	?
Cc1nc(CN2CC3(CCN(C)C3)c3cc(C(=O)NCC4CC4)ccc32)cs1 (stereo not drawn)	0	0	0	28.2µM

Source: PubChem BioAssay
